Fold change and outcome data for 16 compounds are collected here from PubChem BioAssay AID1259240 (Keith Lab, Institute of Cancer Science, University of …, 2017).

Structures are written as SMILES. Values without a mark were called inactive. Activity calls are given as the source filed them. Rule as the data show it: active = fold change mostly below about -2 (no sharp cut-off); inactive = mostly above about -1.8.

This experiment is described as follows: TERT promoter activity modulators, primary screen, cell-based, luciferase reporter, human (AID 1259240). The conditions noted are these: A2780 TERT promoter luciferase reporter, 16 h; at 20 µM, fold versus average of vehicle-only wells.
Regarding `CCOC(=O)C1=C(CS(=O)(=O)c2ccccc2)NC(=O)NC1c1cccc(Br)c1` (stereo unspecified), the fold change is 1.6.
For `COc1ccc2c(c1)/C(=c1/sc3n(c1=O)CN(c1ccc(C)c(Cl)c1)CN=3)C(=O)N2`, the fold change is -1.71.
For `CCc1ccc(N2CC(O)=C(c3nc4ccccc4c(=O)[nH]3)C2=N)cc1`, the call was inactive.
`COc1ccc(Cl)cc1S(=O)(=O)n1ccnc1C(C)C`: the fold change is -4.76 (active).
For `O=C(O)COc1ccc(/C=C2/NC(=O)N(c3ccccc3)C2=O)cc1`, the fold change is -1.53.
Take `CCc1ccc(C2C3=C(CC(C)(C)CC3=O)NC3=C2C(=O)c2ccccc23)cc1` (stereo unspecified): the fold change was -2.26 (active).
Still for that read-out and setting: the result for `CC1CCCC(NS(=O)(=O)c2cccc3cccnc23)C1C` (stereo unspecified) reads -3.72 (active); that for `CC1CCN(c2nnc(NC(=O)Nc3ccc(F)cc3)s2)CC1`, -1.1; that for `Brc1cccc(-c2nc3cnccn3c2NC2CCCCC2)c1`, -1.11.
The same measure, in the same setting: the figure for `O=C(NCCc1c[nH]c2ccccc12)C1CCN(c2ccc(N3CCOCC3)nn2)CC1` is -1.29.
Consider `Cn1c2ccccc2c2cnn(CC(=O)N3CCN(C4CCCCC4)CC3)c(=O)c21`, for which the fold change was -1.05.
Regarding `NC(=O)c1sc2nc(C3CC3)cc(-c3ccc(Br)cc3)c2c1N`, the fold change was -1.28.
As to `O=C(NC1CCCc2ccccc21)c1cccc(NC2=NC3CS(=O)(=O)CC3S2)c1` (stereo unspecified), the fold change was 1.36.
`CCOc1ccc(-n2c(O)cnc2Nc2nc(C)cc(C)n2)cc1`: the fold change is -1.65.
The same measure, in the same setting: the result for `O=c1c(O)c(-c2ccc3c(c2)OCO3)oc2ccccc12` reads 1.
Turning to `O=C(CSc1nc2[nH]ncc2c(=O)n1-c1ccccc1)Nc1nsc(-c2ccc(Cl)cc2)n1`, the fold change is 1.26.
